# Experimental data published in PubChem BioAssay (Tox21).
# Inconclusive results are not listed. A call without a number means that no potency is given here. Active and inactive are the calls of the source. The call rests on the fitted dose curve.
# Experiment: cAMP Responsive Elements (CRE) small molecule agonists, cell-based qHTS assay (AID 1963590)
# Settings: CRE-bla HEK293T, beta-lactamase FRET ratio, 3 h; series mostly up to 92.4 µM
# Description: U.S. Tox21 Program National Center for Advancing Translational Sciences [NCATS] Division of Preclinical Innovation [DPI] U.S. Environmental Protection Agency [EPA] National Institutes of Environmental Health Sciences [NIEHS] National Toxicology Program [NTP] U.S. Food and Drug Administration [FDA] Tox21 Assay Overview: CREB (cyclic-AMP Responsive Element Binding Protein) is a cellular transcription factor. It binds to certain DNA sequences called cAMP Responsive Elements (CRE) and regulates the transcription of the genes. […] This cell line can be used to find agonists/antagonists of the cyclic AMP signaling pathway. The activation of the report gene under culture conditions can be detected by fluorescence intensity. This cell line has been used to screen the Tox21 10K compound library to identify agonists that induce oxidative stress.
# Tox21 Assay Protocol Summary: CRE-bla Hek 293T cells were suspended in assay medium (DMEM containing 10% dialyzed FBS, 0.1 mM NEAA, 1 mM sodium pyruvate and 25 mM HEPES) and dispensed at 2,000 cells/5 uL /well into 1536-well black wall/clear bottom plates using a Multidrop Combi (ThermoFisher Scientific, Waltham, MA) dispenser. After the assay plates were incubated at 37 C/5% CO2 for 18 hrs, 23 nL of compounds dissolved in DMSO, positive controls or DMSO only was transferred to the assay plate by a pintool workstation (Kalypsys, San Diego, CA). After the plates were incubated at 37 C/5% CO2 for 3 hrs, 1 uL of LiveBLAzer B/G FRET substrate (Invitrogen, Carlsbad, CA) was added to each well using Bioraptr Flying Reagent Dispenser (FRD, Aurora Discovery, San Diego, CA). The plates were incubated at room temperature for 2 h.
row,Compound,Potency
1,CCCCn1cc[n+](C)c1C,inactive
2,CN(C)P(=O)(N(C)C)N(C)C,inactive
3,O=C(O)CC(O)(CC(=O)O)C(=O)O,inactive
4,COc1ccc(C=O)cc1OC,inactive
5,CCCCn1cc[n+](C)c1,inactive
6,CS(=O)(=O)Cl,inactive
7,CCC(=O)Nc1ccc(Cl)c(Cl)c1,inactive
8,C=CCc1cc(OC)c2c(c1)OCO2,inactive
9,O=[N+]([O-])c1ccc(CBr)cc1,inactive
10,Cc1ccc(-c2nc3ccc(C)cn3c2CC(=O)N(C)C)cc1,inactive
11,Cc1cc(-c2cc(C)c(N)c(C)c2)cc(C)c1N,inactive
12,COc1cc(OC)nc(NC(=O)NS(=O)(=O)c2ncccc2C(=O)N(C)C)n1,inactive
13,Nc1cc(Cl)cc(C(=O)O)c1Cl,inactive
14,O=C1C=CC(=O)C=C1,inactive
15,O=C(O)C(Br)Br,inactive
16,Cl[C@H]1OCCO[C@@H]1Cl,inactive
17,CCOP(=S)(OCC)SCSC(C)(C)C,inactive
18,CNc1cnn(-c2cccc(C(F)(F)F)c2)c(=O)c1Cl,inactive
19,COC(=O)c1sccc1S(=O)(=O)NC(=O)Nc1nc(C)nc(OC)n1,inactive
20,Oc1ccc(-c2ccccc2)cc1,inactive

row,Compound,Potency
1,Cc1cccc(C)c1N,inactive
2,O=C(NCc1cccnc1)Nc1ccc([N+](=O)[O-])cc1,inactive
3,Cc1ccc(N)c(N)c1,inactive
4,Nc1cccnc1,inactive
5,COCC(=O)N(c1c(C)cccc1C)C(C)C(=O)OC (stereo not given),inactive
6,ClC(Cl)(Cl)c1ccccc1,inactive
7,Clc1nc(Cl)nc(Nc2ccccc2Cl)n1,inactive
8,Cc1ncc(CNC(=O)N(CCCl)N=O)c(N)n1,inactive
9,CC(C)C(=O)OCC(C)(C)C(OC(=O)C(C)C)C(C)C (stereo not given),inactive
10,O=C1CCCN1,inactive
11,C=CC(=O)OCC(CC)CCCC (stereo not given),inactive
12,Cl/C=C\C[N+]12CN3CN(CN(C3)C1)C2,inactive
13,Cl/C=C/Cl,inactive
14,ClCCOCOCCCl,inactive
15,CCCCCCCCCCCCCCCCCC(=O)O,inactive
16,NC(=O)CF,inactive
17,CCCCN(CCCC)N=O,inactive
18,N#CC(Cl)(Cl)Cl,inactive
19,O=NN1CCCCCCC1,inactive
20,CCCCC(CC)COC(=O)c1c(Br)c(Br)c(Br)c(Br)c1C(=O)OCC(CC)CCCC (stereo not given),inactive
